According to PubChem BioAssay (Tox21):
“And” between values parts separate entries of the source, which are not always exact repeats. Equal values may be shown once. Records with an inconclusive call do not appear. The source made the active and inactive calls. Unless noted, calls follow the shape of the dose curve; as a rule, active = well fitted curve in the direction sought with a large enough effect in the repeat runs; inconclusive = weak or mixed curves; inactive = no such curve, though single readings can be large; an effect the other way counts as inactive or inconclusive.

Assays:
[1] = qHTS assay to identify small molecule agonists of the estrogen receptor alpha (ER-alpha) signaling pathway in the presence of an antagonist - cell viability counter screen (AID 1259386);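 also: series mostly up to about 92 µM; cells exposed to compounds for 22 h at 37 °C before the viability read; nearly all actives have a fitted effect of over 30% in size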
How it was run: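 Viability counter screen using VM7Luc4E2 (full-length ER-alpha, four ERE-luciferase). The cells were treated with compounds alongside ICI-182,780 10.0nM for 22hr, and live-cell protease fluorescence was quantified with CellTiter-Fluor.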

[2] = target: Progesterone receptor (Homo sapiens) (UniProt P06401); test: qHTS assay to identify small molecule agonists of the progesterone receptor (PR) signaling pathway (AID 1346784; calls by dose curve; also: nearly all actives have a fitted effect of over 30% in size)
Chain of Progesterone receptor (Homo sapiens) (P06401 whole entry, looked up): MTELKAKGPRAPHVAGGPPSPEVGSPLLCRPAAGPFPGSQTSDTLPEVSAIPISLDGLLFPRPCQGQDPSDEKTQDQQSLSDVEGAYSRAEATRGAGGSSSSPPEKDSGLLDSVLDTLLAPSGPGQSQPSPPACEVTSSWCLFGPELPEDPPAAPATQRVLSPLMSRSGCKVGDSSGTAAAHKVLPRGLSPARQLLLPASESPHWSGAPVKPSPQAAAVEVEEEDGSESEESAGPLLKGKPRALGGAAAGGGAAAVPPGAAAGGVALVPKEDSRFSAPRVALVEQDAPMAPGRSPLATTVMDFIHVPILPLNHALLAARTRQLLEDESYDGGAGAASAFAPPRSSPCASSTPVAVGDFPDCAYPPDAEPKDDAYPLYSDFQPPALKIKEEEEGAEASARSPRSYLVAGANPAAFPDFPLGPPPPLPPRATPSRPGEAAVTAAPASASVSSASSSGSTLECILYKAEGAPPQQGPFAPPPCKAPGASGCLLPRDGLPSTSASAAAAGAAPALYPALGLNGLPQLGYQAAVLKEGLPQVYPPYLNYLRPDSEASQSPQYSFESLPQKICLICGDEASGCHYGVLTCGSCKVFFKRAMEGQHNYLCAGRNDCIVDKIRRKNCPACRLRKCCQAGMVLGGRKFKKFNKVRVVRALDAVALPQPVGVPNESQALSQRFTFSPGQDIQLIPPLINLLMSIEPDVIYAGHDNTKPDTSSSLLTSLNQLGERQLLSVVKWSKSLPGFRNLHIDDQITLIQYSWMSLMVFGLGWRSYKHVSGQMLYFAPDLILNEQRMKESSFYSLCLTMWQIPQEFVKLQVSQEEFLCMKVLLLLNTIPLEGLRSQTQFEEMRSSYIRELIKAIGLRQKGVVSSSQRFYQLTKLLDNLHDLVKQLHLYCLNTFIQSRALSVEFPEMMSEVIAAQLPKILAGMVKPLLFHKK
How it was run: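 The screen uses PR-UAS-bla HEK 293T cells in charcoal-stripped serum (2%). Compounds are applied for 16 hr at 37C after a 6 hr pre-incubation, and reporter activity is detected with a FRET beta-lactamase substrate after 2 hr at room temperature.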

[3] = target: Progesterone receptor (Homo sapiens) (UniProt P06401); test: qHTS assay to identify small molecule antagonists of the progesterone receptor (PR) signaling pathway (AID 1346795; active = well fitted inhibition curve with a large enough effect in the signal ratio in the repeat runs, not every such curve was filed as active; the % refers to the signal ratio; also: potency is read from the fitted curve at half-maximal effect)
How it was run: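 After 6 hr plating at 37C in 2% stripped-serum medium, PR-UAS-bla HEK293T cells got compounds, then 1 nM R5020. Sixteen hours later, LiveBLAzer substrate was applied for 2 hr at room temperature and fluorescence was recorded.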

[4] = qHTS assay to identify small molecule antagonists of the progesterone receptor (PR) signaling pathway - cell viability counter screen (AID 1346798); also: series mostly up to about 92 µM; nearly all actives have a fitted effect of over 50% in size
How it was run: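 Viability was determined by ATP-based luminescence (CellTiter-Glo) in PR-UAS-bla HEK293T cells cultured in 2% charcoal-stripped serum and incubated 16 hr with compounds under R5020 stimulation.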

[5] = qHTS assay to identify small molecule agonists of the progesterone receptor (PR) signaling pathway - cell viability counter screen (AID 1346799; calls by dose curve; also: nearly all actives have a fitted effect of over 45% in size)
How it was run: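 Viability was scored by ATP luminescence (CellTiter-Glo, 30 min, room temperature) in the same wells used for the reporter readout, after 16 hr compound exposure of PR-UAS-bla HEK293T cells.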

[6] = qHTS assay to identify small molecule antagonists of the TGF-beta/Smad signaling pathway - cell viability counter screen (AID 1346824); also: nearly all actives have a fitted effect of over 50% in size
How it was run: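 Cytotoxicity counter-screen run in the same wells as the beta-lactamase Smad reporter read: CellTiter-Glo luminescence after 30 min at room temperature. HEK 293T SBE-bla cells had 5 hr compound exposure at 37 C with TGF-beta1 (0.25 ng/mL stock).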

[7] = qHTS assay to identify small molecule agonists of the TGF-beta/Smad signaling pathway - cell viability counter screen (AID 1346829); also: top concentration of the series differs between compounds; nearly all actives have a fitted effect of over 45% in size
How it was run: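 Compound-treated SBE-bla HEK 293T cells (5 hr, 37 C) were assessed for viability with CellTiter-Glo in parallel with the reporter read.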

[8] = qHTS assay to identify small molecule agonists of the TGF-beta/Smad signaling pathway (AID 1346859; active = well fitted activation curve with a large enough effect in the signal ratio in the repeat runs, not every such curve was filed as active; the % refers to the signal ratio; also: series mostly up to about 77 µM)
How it was run: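 Dual-wavelength fluorescence (460/530 nm emission) quantified beta-lactamase expression under the Smad binding element in HEK 293T cells following 5 hr compound treatment at 37 C.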

[9] = Human pregnane X receptor (PXR) small molecule agonists, qHTS cell viability counter screen (AID 1346977); also: nearly all actives have a fitted effect of over 50% in size
How it was run: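 HepG2 cells stably carrying the PXR-Luc reporter are cultured with 5% charcoal-stripped FBS and treated with compounds for 24hr. CellTiter-Fluor is added at 23hr and fluorescence is read after 1hr.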

[10] = Caspase-3/7 induction in HepG2 cells by small molecules, qHTS assay (AID 1346978); also: nearly all actives have a fitted effect of over 15% in size; also: potency is read from the fitted curve at half-maximal effect
How it was run: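 Caspase-3/7 induction was measured by Caspase-Glo 3/7 luminescence (30 min, room temperature) after a 17 hr compound exposure of wild-type HepG2 cells seeded at 2,000 per well and pre-incubated 5 hr.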

[11] = Caspase-3/7 induction in CHO-K1 cells by small molecules, qHTS cell viability counter screen (AID 1346979); also: nearly all actives have a fitted effect of over 35% in size; also: potency is read from the fitted curve at half-maximal effect
How it was run: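 Seeding: 1,500 CHO-K1 cells/well. Rest: 5hr, 37C. Treatment: compounds in DMSO, 16hr. Read: CellTiter-Fluor, 1hr, fluorescence.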

[12] = Caspase-3/7 induction in CHO-K1 cells by small molecules, qHTS assay (AID 1346980); also: nearly all actives have a fitted effect of over 15% in size; also: potency is read from the fitted curve at half-maximal effect
How it was run: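 Luminescent Caspase-Glo 3/7 read (30min, room temperature) quantified apoptosis induction. Cells were wild-type CHO-K1, treated with compound for 17hr at 37 C and 5% CO2.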

[13] = Caspase-3/7 induction in HepG2 cells by small molecules, qHTS cell viability counter screen (AID 1346981); also: nearly all actives have a fitted effect of over 30% in size; also: potency is read from the fitted curve at half-maximal effect
How it was run: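 Viability determined by CellTiter-Fluor fluorescence in HepG2 wells also used for the luminescent Caspase-Glo 3/7 read. Compounds were present for 16 hr at 37 C, 5% CO2 before reagent addition.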

[14] = target: Thyrotropin receptor (Homo sapiens) (UniProt P16473); test: qHTS assay to identify small molecule antagonists of the thyroid stimulating hormone receptor (TSHR) signaling pathway (AID 1259385; calls by dose curve; also: nearly all actives have a fitted effect of over 20% in size)
Chain of Thyrotropin receptor (Homo sapiens) (P16473 whole entry, looked up): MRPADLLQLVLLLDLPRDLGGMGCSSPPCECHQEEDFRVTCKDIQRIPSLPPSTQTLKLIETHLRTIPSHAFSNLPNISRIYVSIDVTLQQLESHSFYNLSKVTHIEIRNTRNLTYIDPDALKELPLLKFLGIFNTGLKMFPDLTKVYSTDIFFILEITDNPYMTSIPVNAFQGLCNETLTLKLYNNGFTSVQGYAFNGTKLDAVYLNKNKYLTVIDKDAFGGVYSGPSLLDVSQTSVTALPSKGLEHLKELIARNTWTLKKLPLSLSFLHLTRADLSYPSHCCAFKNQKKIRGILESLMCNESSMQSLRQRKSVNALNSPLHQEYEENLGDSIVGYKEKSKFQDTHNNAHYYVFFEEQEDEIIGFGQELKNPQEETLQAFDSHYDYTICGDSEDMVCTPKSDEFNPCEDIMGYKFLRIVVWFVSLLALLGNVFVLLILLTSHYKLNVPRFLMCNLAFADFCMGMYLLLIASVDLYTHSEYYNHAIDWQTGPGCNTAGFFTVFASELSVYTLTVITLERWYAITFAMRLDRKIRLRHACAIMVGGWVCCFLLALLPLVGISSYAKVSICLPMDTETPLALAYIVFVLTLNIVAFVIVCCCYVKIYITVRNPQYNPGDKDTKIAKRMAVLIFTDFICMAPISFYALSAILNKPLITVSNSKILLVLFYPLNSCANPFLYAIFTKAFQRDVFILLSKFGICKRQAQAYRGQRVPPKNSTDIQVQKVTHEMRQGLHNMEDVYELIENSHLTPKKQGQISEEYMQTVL
How it was run: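 Antagonist mode: compound-treated TSHR-expressing HEK293 cells were stimulated with 1.5 ng/mL TSH (final) in presence of Ro20-1724 for 30 min at RT. HTRF cAMP detection after 1 h; each compound tested at 15 concentrations, triplicate.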

[15] = target: Thyrotropin-releasing hormone receptor (Homo sapiens) (UniProt P34981); test: qHTS assay to identify small molecule antagonists of the thyrotropin-releasing hormone receptor (TRHR) signaling pathway (AID 1346877; active = well fitted inhibition curve with a large enough effect in the repeat runs, not every such curve was filed as active; also: series mostly up to about 51 µM)
Chain of Thyrotropin-releasing hormone receptor (Homo sapiens) (P34981 whole entry, looked up): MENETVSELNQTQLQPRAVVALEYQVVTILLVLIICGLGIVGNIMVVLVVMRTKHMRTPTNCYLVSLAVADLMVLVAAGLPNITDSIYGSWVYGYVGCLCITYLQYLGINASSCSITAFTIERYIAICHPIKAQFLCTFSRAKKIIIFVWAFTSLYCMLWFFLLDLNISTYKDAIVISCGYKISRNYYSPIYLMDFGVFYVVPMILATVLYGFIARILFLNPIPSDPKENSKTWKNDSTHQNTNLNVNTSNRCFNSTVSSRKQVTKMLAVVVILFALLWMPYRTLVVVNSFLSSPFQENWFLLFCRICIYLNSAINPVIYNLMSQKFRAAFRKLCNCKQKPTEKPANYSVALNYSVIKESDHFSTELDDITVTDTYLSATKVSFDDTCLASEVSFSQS
How it was run: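 Following an 18 h incubation at 37 °C and a 2 h calcium dye load, TRHR-HEK293 cells were exposed to compound (5 min, room temperature) and challenged with TRH, 1 nM final.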

[16] = target: Thyrotropin-releasing hormone receptor (Homo sapiens) (UniProt P34981); test: qHTS assay to identify small molecule agonists of the thyrotropin-releasing hormone receptor (TRHR) signaling pathway (AID 1346891; calls by dose curve;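 also: HEK293 cells expressing TRHR with calcium dye readout; series mostly up to about 58 µM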)
How it was run: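 Kinetic fluorescence (3 min, 1 s intervals) reported intracellular calcium after compound transfer onto TRHR-Hek293 cells pre-loaded with dye for 2 h at 37 °C.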

[17] = target: Nuclear receptor subfamily 1 group I member 2 (Homo sapiens) (UniProt O75469); test: Human pregnane X receptor (PXR) small molecule agonists, qHTS assay (AID 1346982); also: nearly all actives have a fitted effect of over 35% in size; also: potency is read from the fitted curve at half-maximal effect
Chain of Nuclear receptor subfamily 1 group I member 2 (Homo sapiens) (O75469 whole entry, looked up): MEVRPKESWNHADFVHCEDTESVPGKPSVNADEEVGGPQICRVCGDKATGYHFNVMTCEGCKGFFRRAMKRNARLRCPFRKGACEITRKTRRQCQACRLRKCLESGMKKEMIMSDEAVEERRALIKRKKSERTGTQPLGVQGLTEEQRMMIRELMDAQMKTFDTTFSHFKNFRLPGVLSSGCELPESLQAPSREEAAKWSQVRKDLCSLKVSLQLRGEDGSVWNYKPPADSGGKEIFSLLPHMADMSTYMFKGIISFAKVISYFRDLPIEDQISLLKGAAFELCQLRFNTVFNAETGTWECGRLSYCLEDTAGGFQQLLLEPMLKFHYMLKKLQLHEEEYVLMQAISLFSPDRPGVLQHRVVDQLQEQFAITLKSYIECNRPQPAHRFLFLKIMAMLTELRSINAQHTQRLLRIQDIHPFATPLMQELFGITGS
How it was run: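 Compound-induced hPXR transactivation of a CYP3A4 luciferase reporter was scored in HepG2 PXR-Luc cells over 24 hr at 37 C, 5% CO2, by luminescence.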

[18] = target: Cytochrome P450 2D6 (Homo sapiens) (UniProt P10635); test: Cytochrome P450 Family 2 Subfamily D Member 6 (CYP2D6) small molecule antagonists: luciferase reporter qHTS assay (AID 1671196); also: nearly all actives have a fitted effect of over 50% in size; also: potency is read from the fitted curve at half-maximal effect
Chain of Cytochrome P450 2D6 (Homo sapiens) (P10635 whole entry, looked up): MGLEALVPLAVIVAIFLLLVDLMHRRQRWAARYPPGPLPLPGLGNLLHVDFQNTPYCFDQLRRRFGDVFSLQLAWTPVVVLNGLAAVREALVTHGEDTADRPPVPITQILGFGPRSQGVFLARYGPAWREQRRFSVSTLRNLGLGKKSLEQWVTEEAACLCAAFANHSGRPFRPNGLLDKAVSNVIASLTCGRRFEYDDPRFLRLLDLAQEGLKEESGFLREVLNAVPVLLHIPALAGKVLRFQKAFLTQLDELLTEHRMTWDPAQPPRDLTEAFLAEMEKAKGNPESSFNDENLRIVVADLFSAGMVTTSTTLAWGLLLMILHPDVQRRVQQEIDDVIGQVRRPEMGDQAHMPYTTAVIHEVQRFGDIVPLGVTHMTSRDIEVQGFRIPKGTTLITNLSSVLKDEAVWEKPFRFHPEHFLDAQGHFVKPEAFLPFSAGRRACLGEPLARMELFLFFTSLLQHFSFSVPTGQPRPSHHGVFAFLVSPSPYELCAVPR
How it was run: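 Each well received CYP2D6 with its proluciferin substrate and chemical, sat 10 min, then got NADPH regeneration solution for 1 h at room temperature. Luminescence in RLU served as the activity measure.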

[19] = target: Nuclear receptor subfamily 1 group I member 2 (Rattus norvegicus) (UniProt Q9R1A7); test: Rat pregnane X receptor (rPXR) activation by small molecules, qHTS assay (AID 1346983); details: rPXR luciferase reporter cells, One-Glo luminescence, 24 h; max activation: active compounds read high; also: nearly all actives have a fitted effect of over 20% in size
Chain of Nuclear receptor subfamily 1 group I member 2 (Rattus norvegicus) (Q9R1A7 whole entry, looked up): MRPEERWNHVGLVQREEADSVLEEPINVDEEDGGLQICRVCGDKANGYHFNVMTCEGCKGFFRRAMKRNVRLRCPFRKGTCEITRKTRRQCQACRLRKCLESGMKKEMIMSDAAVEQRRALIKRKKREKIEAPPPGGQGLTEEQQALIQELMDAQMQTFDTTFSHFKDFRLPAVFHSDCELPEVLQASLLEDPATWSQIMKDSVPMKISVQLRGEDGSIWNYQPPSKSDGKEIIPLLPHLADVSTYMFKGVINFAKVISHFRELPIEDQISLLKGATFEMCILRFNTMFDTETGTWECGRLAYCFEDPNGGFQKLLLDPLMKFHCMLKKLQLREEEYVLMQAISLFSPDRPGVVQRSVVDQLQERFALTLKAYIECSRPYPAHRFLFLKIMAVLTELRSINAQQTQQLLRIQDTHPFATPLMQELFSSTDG
How it was run: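 Luminescent readout (One-Glo luciferase, 30 min room temperature) followed 24 hr compound treatment at 37 C of rPXR cells plated 2,000 per well and preincubated 5hr; qHTS format with compounds delivered in DMSO.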

[20] = target: Nuclear receptor subfamily 1 group I member 2 (Homo sapiens) (UniProt O75469); test: Human pregnane X receptor (PXR) activation by small molecules, qHTS assay (AID 1346985); also: nearly all actives have a fitted effect of over 40% in size
How it was run: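 DPX-2 cells (HepG2 co-transfected with a PXR response element and a CYP3A4-promoter luciferase construct) were seeded at 2,000 per well, rested 5 hr at 37C, then exposed to DMSO-dissolved compounds for 24 hr. Activation was read as luciferase luminescence.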
% is scaled to controls: 0 for no effect and ±100 for the full control effect.

CC(C(=O)O)c1ccc(/C=C2\CCCCC2=O)cc1 (stereo not given)
inactive: Potency [1] | Potency [2] | Potency [3] | Potency [4] | Potency [5] | outcome [6] | outcome [7] | outcome [8] | Potency [9] | Potency [10] | Potency [11] | Potency [12] | Potency [13]

CC1=C(C)C(=O)C(CCCCC#CCCCC#CCO)=C(C)C1=O
inactive: Potency [14] | Potency [2] | outcome [6] | outcome [7] | outcome [8] | outcome [15] | outcome [16] | Potency [9] | Potency [10] | Potency [12]
active: Potency [11] 29.8 µM | Potency [17] 26.6 µM | Potency [18] 15.5 µM

O=Cc1ccc([N+](=O)[O-])cc1
inactive: Potency [14] | Potency [2] | Potency [3] | Potency [4] | outcome [6] | outcome [7] | outcome [8] | Potency [9] | Potency [10] | Potency [11] | Potency [12]

Cc1c(Cl)cccc1[N+](=O)[O-]
inactive: Potency [1] | Potency [2] | Potency [3] | Potency [4] | Potency [5] | outcome [6] | outcome [7] | outcome [8] | outcome [15] | outcome [16] | Potency [9] | Potency [10] | Potency [11] | Potency [12] | Potency [13] | Potency [17] | Potency [18]

CC(C)(O)C(=O)O
inactive: Potency [1] | Potency [2] | Potency [3] | Potency [4] | Potency [5] | outcome [6] | outcome [7] | outcome [8] | Potency [9] | Potency [10] | Potency [11] | Potency [12] | Potency [13] | Potency [17]

CC(C)C[C@H](NC(=O)[C@H](Cc1ccccc1)NC(=O)c1cnccn1)B(O)O
inactive: Potency [14] | Potency [2] | Potency [4] | Potency [5] | outcome [6] | outcome [7] | outcome [8] | outcome [15] | outcome [16] | max activation [19] -18.4% and -17.1% | Potency [20] | Potency [18]
active: Potency [10] 0.211 µM | Potency [11] 0.0168 µM | Potency [12] 0.0067 µM | Potency [13] 0.0841 µM | Potency [17] 0.0084 µM

O=C(O)c1ccc2cc(O)ccc2c1
inactive: Potency [1] | Potency [2] | Potency [3] | Potency [4] | Potency [5] | outcome [6] | outcome [7] | outcome [8] | outcome [15] | outcome [16] | Potency [9] | Potency [10] | Potency [11] | Potency [12] | Potency [13] | Potency [17]

CCN(CC)CC(=O)OCC(=O)[C@@]1(O)CC[C@H]2[C@@H]3CCC4=CC(=O)CC[C@]4(C)[C@H]3[C@@H](O)C[C@@]21C
inactive: Potency [14] | Potency [4] | Potency [5] | outcome [6] | outcome [7] | outcome [8] | outcome [15] | outcome [16] | Potency [9] | Potency [10] | Potency [11] | Potency [12] | Potency [13] | Potency [18]

Oc1ccc(Oc2ccccc2)cc1
active: Potency [3] 20.6 µM | Potency [17] 46.1 µM | Potency [18] 26.8 µM
inactive: Potency [14] | Potency [2] | Potency [4] | outcome [6] | outcome [7] | outcome [8] | Potency [9] | Potency [10] | Potency [12] | Potency [13]

CC(COc1ccccc1)NC(C)C(O)c1ccc(O)cc1 (stereo not given)
inactive: Potency [14] | Potency [2] | Potency [3] | Potency [5] | outcome [6] | outcome [7] | outcome [8] | outcome [15] | outcome [16] | Potency [9] | Potency [10] | Potency [11] | Potency [12] | Potency [13] | max activation [19] 3.54% | Potency [20]
active: Potency [17] 23.7 µM | Potency [18] 0.55 µM

SCCOCCOCCS
inactive: Potency [1] | Potency [2] | Potency [3] | Potency [4] | Potency [5] | outcome [6] | outcome [7] | outcome [8] | outcome [15] | outcome [16] | Potency [9] | Potency [10] | Potency [11] | Potency [12] | Potency [18]
active: Potency [17] 4.86 µM

CCOC(C)OCC
inactive: Potency [1] | Potency [2] | Potency [3] | Potency [4] | Potency [5] | outcome [6] | outcome [7] | outcome [8] | outcome [15] | outcome [16] | Potency [9] | Potency [10] | Potency [11] | Potency [12] | Potency [13] | Potency [17] | max activation [19] -4.85% | Potency [20] | Potency [18]

CC(=O)Nc1cccc(N)c1
inactive: Potency [1] | Potency [2] | Potency [3] | Potency [4] | Potency [5] | outcome [6] | outcome [7] | outcome [8] | outcome [15] | outcome [16] | Potency [9] | Potency [10] | Potency [11] | Potency [12] | Potency [13]

Cc1ccc(Cl)c(OCC(O)CNC(C)(C)C)c1 (stereo not given)
inactive: Potency [1] | Potency [2] | Potency [3] | Potency [4] | Potency [5] | outcome [6] | outcome [7] | outcome [8] | outcome [15] | outcome [16] | Potency [9] | Potency [10] | Potency [11] | Potency [12] | Potency [13]

O=C(O)c1ccncc1
inactive: Potency [14] | Potency [2] | Potency [3] | Potency [5] | outcome [6] | outcome [7] | outcome [8] | outcome [15] | outcome [16] | Potency [10] | Potency [11] | Potency [12]

O=c1c2ccccc2oc2ccccc12
inactive: Potency [14] | Potency [2] | Potency [3] | Potency [5] | outcome [6] | outcome [7] | outcome [8] | outcome [15] | outcome [16] | Potency [9] | Potency [10] | Potency [11] | Potency [12] | Potency [13] | Potency [17]

Cc1c(Cl)cccc1Nc1ccccc1C(=O)O
inactive: Potency [14] | Potency [2] | outcome [6] | outcome [7] | outcome [15] | outcome [16] | Potency [9] | Potency [10] | Potency [11] | Potency [12] | Potency [13] | Potency [18]
